From PubChem BioAssay (NCATS)
Records with an inconclusive call do not appear. Active and inactive are the calls of the source. Unless noted, the call rests on the fitted dose curve; in most records, active means well fitted curve in the direction sought with a large enough effect; inconclusive means small, poorly fitted or top-dose-only effect, or another doubt; inactive means no such curve, though single readings can be large; an effect the other way counts as inactive or inconclusive.

Key:
[1] = Cell Viability - N2a (AID 540); settings: N2a mouse neuroblastoma cell viability; activity change, negative = cytotoxicity: at 92.2 µM (top of the series);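 further: plate controls were DMSO alone for no effect and tamoxifen control for full effect; nearly all actives have a fitted effect of over 45% in size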
Method in brief: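 CellTiter-Glo ATP luminescence, read 20 min after reagent at room temperature, reported viability following 40 h compound treatment at 37 °C. N2a mouse neuroblastoma cells seeded 1500/well; Hill equation gave AC50.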

[2] = Cell Viability - NIH 3T3 (AID 541); settings: NIH 3T3 cell viability, qHTS; activity change, negative = cytotoxicity: at 92.2 µM (top of the series);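 further: plate controls were DMSO alone for no effect and tamoxifen positive control for full effect; nearly all actives have a fitted effect of over 25% in size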
Method in brief: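 Intracellular ATP (CellTiter-Glo luminescence, 20 min at room temperature) measured after 40 hr compound exposure at 37 °C of 1000 NIH 3T3 mouse fibroblasts/well in complete medium; AC50 derived by Hill-equation modelling of qHTS concentration-response curves.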

[3] = Cell Viability - HUV-EC-C (AID 542); settings: HUV-EC-C endothelial cell viability, qHTS; series mostly up to 92.2 µM; further: on the % scale 0 is the no-effect control and ±100 the full control effect; nearly all actives have a fitted effect of over 35% in size
Method in brief: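 CellTiter-Glo luminescence measured ATP loss in HUV-EC-C cells (1000/well) after 40 hr compound exposure at 37 °C, in complete culture medium. Concentration-response data were Hill-fitted to give AC50.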

[4] = Cell Viability - H-4-II-E (AID 543); settings: H-4-II-E rat hepatoma viability; series mostly up to 92.2 µM; further: on the % scale 0 is the no-effect control and ±100 the full control effect; nearly all actives have a fitted effect of over 35% in size
Method in brief: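 CellTiter-Glo luminescence (intracellular ATP) measured after 40 h compound exposure at 37 °C in H-4-II-E rat hepatoma cells seeded at 1500/well. Values are AC50s fitted with the standard Hill equation.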

[5] = Cell Viability - SH-SY5Y (AID 544); settings: SH-SY5Y neuroblastoma cell viability; series mostly up to 92.2 µM; further: nearly all actives have a fitted effect of over 55% in size
Method in brief: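 Cytotoxicity measured via ATP-dependent luciferase luminescence (CellTiter-Glo) following 40 h, 37 °C exposure of 1500 SH-SY5Y cells per well. Concentration-response data were fitted with the standard Hill equation to give AC50.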

[6] = Cell Viability - Renal Proximal Tubule (AID 545); settings: renal proximal tubule cells viability, primary cells of rat origin; at 91.7 µM (top of the series); further: nearly all actives have a fitted effect of over 40% in size
Method in brief: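 In this qHTS format, normal rat kidney-derived proximal tubule cells in complete culture medium receive compound titrations, then sit 40 hours at 37 °C before luciferase-based ATP quantitation; potency is reported as AC50 from concentration-response curves.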

[7] = Cell Viability - Mesenchymal (AID 546); settings: mesenchymal cells viability, qHTS; activity change, negative = cytotoxicity: at 91.7 µM (top of the series);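 further: cells exposed to compound for 40 hours before reading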
Method in brief: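 CellTiter-Glo luminescence (intracellular ATP, 20 min room temperature) after 40 hr compound exposure at 37 °C of 1000 glomerulus-derived human kidney mesenchymal cells/well; AC50 values obtained by fitting qHTS concentration-response data to the Hill equation.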

[8] = Cellular Toxicity (caspase-3) HepG2 (AID 654); settings: HepG2 caspase-3 activation, luminescence, 0% = DMSO only, 100% = tamoxifen; series mostly up to 92.2 µM;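 further: cells exposed to compound for 16 hours before reading; 0% = DMSO alone and 100% = caspase signal from 100 µM tamoxifen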
Method in brief: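 Caspase 3/7 activation is measured as a luminescence increase (aminoluciferin substrate) after 16 h compound exposure of human hepatocarcinoma HepG2 cells. AC50 values are Hill fits, scaled between DMSO baseline and 100 uM tamoxifen stimulation.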

[9] = Cellular Toxicity (caspase-3) Jurkat (AID 655); settings: Jurkat caspase-3 activation, luminescence, DMSO = 0%, tamoxifen = 100%; at 92.2 µM (top of the series);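 further: cells exposed to compound for 16 h at 37 °C before reading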
Method in brief: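 qHTS in human Jurkat T-cell leukemia line: 16 hr compound treatment at 37 °C, caspase-3/7 activity measured by Caspase-Glo luminescence. AC50 derived from Hill equation.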

[10] = Cellular Toxicity (caspase-3) HUV-EC-C (AID 656); settings: HUV-EC-C cells, caspase-3 activation (apoptosis), vehicle = 0, 100 µM tamoxifen = 100%; series mostly up to 92.2 µM
Method in brief: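 Concentration-dependent caspase 3/7 induction was assessed in HUV-EC-C cells exposed for 16 hours. Data scaled between DMSO and tamoxifen (100 uM) controls.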

[11] = Cellular Toxicity (caspase-3) SHSY5Y (AID 657); settings: SH-SY5Y caspase-3 activation, DMSO zero, 10 µM staurosporine = 100%; series mostly up to 91.7 µM;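 further: cells exposed to compound for 16 hours at 37 °C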
Method in brief: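 Readout: caspase-cleaved peptide-aminoluciferin substrate driving luciferase light in SH-SY5Y neuroblastoma cells after 16 h treatment. Response normalized to DMSO and 10 uM staurosporine controls.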

[12] = Cellular Toxicity (caspase-3) BJ (AID 658); settings: BJ fibroblasts, luminescence, normalized: DMSO 0%, staurosporine 100%; series mostly up to 91.7 µM
Method in brief: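 Caspase-Glo 3/7 luminescence, read 1 hr after reagent at room temperature, in normal BJ fibroblasts exposed 16 hours at 37 °C. AC50 values from Hill-equation concentration-response, scaled between DMSO basal and 10 uM staurosporine as 100%.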

[13] = Cellular Toxicity (caspase-3) MRC-5 (AID 659); settings: MRC-5 cells, luminescence, normalized: DMSO 0%, 10 µM staurosporine 100%; series mostly up to 91.7 µM
Method in brief: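 Luminescent Caspase-Glo 3/7 read-out (1 h, room temperature) after a 16 h, 37 °C compound exposure of MRC-5 lung fibroblasts at 1500 cells/well. Concentration-response AC50 from Hill equation; 0% DMSO, 100% 10 uM staurosporine.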

[14] = molecular target: Estrogen receptor (Homo sapiens) (UniProt P03372); test: qHTS assay for small molecule antagonists of estrogen receptor alpha signaling (AID 588513; active means well fitted curve in the direction sought with a large enough effect in the signal ratio, with a control signal flat, not every such curve was filed as active; the % refers to the signal ratio; further: on the % scale 0 is the no-effect control and ±100 the full control effect); settings: ER-alpha-UAS-bla HEK293, beta-lactamase ratio, antagonist mode; series mostly up to 76.9 µM
Estrogen receptor (Homo sapiens), sequence (P03372 whole entry, looked up): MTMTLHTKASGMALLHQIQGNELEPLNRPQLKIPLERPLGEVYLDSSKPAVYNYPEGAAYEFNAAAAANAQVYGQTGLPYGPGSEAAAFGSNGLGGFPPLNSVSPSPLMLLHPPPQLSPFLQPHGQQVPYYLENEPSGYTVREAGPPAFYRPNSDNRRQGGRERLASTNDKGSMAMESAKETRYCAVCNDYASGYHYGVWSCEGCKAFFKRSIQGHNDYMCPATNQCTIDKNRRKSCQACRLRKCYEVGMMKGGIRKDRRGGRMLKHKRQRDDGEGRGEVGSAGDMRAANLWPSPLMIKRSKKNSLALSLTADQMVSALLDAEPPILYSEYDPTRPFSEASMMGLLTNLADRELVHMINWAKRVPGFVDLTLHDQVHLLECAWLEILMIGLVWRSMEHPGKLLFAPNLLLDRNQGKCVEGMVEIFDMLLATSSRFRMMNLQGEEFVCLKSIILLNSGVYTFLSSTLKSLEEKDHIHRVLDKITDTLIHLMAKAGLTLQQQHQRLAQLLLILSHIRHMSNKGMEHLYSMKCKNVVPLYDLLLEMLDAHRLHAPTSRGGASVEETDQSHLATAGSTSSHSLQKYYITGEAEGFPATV
Method in brief: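 Antagonist-mode qHTS in ER-alpha-UAS-bla HEK 293 cells: compound titration, 0.5nM estradiol for 18 h, CCF4 fluorescence, Hill-derived IC50.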

[15] = molecular target: Glucocorticoid receptor (Homo sapiens) (UniProt P04150); test: qHTS assay for small molecule antagonists of glucocorticoid receptor signaling (AID 588533; active means well fitted inhibition curve with a large enough effect in the signal ratio, with a control signal flat, not every such curve was filed as active; the % refers to the signal ratio;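 further: cells stimulated with 2 nM dexamethasone as agonist; on the % scale 0 is the no-effect control and ±100 the full control effect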); settings: HeLa MMTV-bla, GRE beta-lactamase ratio, antagonist mode, 18 h; series mostly up to 76.8 µM
Glucocorticoid receptor (Homo sapiens), sequence (P04150 whole entry, looked up): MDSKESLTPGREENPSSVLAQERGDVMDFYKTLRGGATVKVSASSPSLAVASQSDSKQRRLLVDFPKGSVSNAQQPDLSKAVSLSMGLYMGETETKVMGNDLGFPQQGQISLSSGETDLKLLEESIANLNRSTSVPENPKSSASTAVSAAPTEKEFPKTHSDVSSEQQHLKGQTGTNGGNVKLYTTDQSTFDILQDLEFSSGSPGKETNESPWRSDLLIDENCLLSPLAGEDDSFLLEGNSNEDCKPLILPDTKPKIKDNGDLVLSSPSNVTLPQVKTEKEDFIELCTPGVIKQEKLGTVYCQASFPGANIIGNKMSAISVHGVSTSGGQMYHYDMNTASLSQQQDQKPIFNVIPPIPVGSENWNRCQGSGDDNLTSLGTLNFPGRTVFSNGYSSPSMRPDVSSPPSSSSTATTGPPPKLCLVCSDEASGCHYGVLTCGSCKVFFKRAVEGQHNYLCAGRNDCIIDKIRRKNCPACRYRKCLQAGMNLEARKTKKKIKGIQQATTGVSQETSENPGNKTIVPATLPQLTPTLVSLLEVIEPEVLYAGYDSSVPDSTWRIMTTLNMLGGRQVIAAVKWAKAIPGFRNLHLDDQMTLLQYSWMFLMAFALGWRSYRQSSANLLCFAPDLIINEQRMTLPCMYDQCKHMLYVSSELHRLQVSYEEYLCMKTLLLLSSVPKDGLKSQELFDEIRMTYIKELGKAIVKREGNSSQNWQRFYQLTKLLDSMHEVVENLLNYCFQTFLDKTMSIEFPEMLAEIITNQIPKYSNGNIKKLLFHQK
Method in brief: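 Antagonist-mode qHTS: compound titrations added to GRE-bla HeLa cells, then dexamethasone 2 nM final; 18 h, 37 C. CCF4 FRET fluorescence normalized to dexamethasone and DMSO; IC50 from Hill fit.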

[16] = molecular target: Voltage-gated inwardly rectifying potassium channel KCNH2 (Homo sapiens) (UniProt Q12809); test: qHTS Assay for Small Molecule Inhibitors of the Human hERG Channel Activity (AID 588834); settings: U2OS BacMam hERG, FluxOR thallium flux fluorescence; series mostly up to 92.2 µM;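 further: top concentration of the series differs between compounds; on the % scale 0 is the no-effect control and ±100 the full control effect; lower thallium flux fluorescence means stronger hERG block; nearly all actives have a fitted effect of over 50% in size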
Voltage-gated inwardly rectifying potassium channel KCNH2 (Homo sapiens), sequence (Q12809 whole entry, looked up): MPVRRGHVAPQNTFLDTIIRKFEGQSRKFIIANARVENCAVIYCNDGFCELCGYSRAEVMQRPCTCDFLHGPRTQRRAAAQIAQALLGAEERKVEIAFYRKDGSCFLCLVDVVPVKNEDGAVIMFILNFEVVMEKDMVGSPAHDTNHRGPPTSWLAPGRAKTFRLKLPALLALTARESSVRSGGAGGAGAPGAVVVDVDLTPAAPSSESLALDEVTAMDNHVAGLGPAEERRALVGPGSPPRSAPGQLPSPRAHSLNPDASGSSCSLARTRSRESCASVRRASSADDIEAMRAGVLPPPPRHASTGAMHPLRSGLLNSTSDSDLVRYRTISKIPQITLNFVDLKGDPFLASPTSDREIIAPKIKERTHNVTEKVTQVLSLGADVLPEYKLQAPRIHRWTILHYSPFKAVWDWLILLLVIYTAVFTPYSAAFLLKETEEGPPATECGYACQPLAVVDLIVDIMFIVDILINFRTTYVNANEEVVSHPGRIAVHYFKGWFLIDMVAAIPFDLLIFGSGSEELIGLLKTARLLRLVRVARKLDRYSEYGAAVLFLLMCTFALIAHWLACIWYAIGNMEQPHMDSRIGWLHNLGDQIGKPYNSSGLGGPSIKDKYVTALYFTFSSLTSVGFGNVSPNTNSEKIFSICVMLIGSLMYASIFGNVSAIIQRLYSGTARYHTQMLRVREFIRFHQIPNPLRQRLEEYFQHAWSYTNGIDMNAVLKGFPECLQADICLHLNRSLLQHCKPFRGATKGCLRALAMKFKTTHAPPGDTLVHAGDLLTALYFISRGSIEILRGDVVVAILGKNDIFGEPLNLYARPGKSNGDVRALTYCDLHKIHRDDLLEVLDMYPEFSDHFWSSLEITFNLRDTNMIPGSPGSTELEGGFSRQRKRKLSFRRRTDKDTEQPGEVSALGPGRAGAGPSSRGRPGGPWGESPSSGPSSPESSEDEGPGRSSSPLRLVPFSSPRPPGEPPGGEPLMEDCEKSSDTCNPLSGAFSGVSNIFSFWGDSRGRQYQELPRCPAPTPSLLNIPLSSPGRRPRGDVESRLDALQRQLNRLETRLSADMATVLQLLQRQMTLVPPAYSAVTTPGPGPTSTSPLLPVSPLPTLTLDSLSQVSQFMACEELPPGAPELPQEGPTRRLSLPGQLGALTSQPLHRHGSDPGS
Method in brief: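 Homogeneous FluxOR thallium flux assay using hERG-expressing U2OS cells (BacMam). Compound treatment about 10 minutes preceded stimulation; reduced fluorescence taken as channel block.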

[17] = qHTS assay for small molecule disruptors of the mitochondrial membrane potential - 1 hr assay (AID 651754; calls by dose curve; further: on the % scale 0 is the no-effect control and ±100 the full control effect; nearly all actives have a fitted effect of over 35% in size); settings: series mostly up to 92.2 µM
Method in brief: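 Mitochondrial potential in living HepG2 cells after 1 hr compound treatment at 37C was read with Mito-MPS dye added for a further 30 min. Red aggregate and green monomer fluorescence were measured; loss of potential leaves dye as cytoplasmic monomers.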

[18] = qHTS assay for small molecule disruptors of the mitochondrial membrane potential - 5 hr assay (AID 651755; calls by dose curve; further: on the % scale 0 is the no-effect control and ±100 the full control effect; nearly all actives have a fitted effect of over 40% in size); settings: JC-1-type ratio dye; series mostly up to 92.2 µM
Method in brief: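 Membrane-potential dye readout: red aggregate (540 ex/590 em) versus green monomer (490 ex/535 em) fluorescence after 30 min dye loading, following 5 hr compound exposure at 37C of overnight-plated HepG2 cells.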

[19] = molecular target: Tumor necrosis factor (Homo sapiens) (UniProt P01375); test: qHTS assay to identify small molecules that stimulate Tumor Necrosis Factor-alpha (TNF-alpha) secretion (AID 651757; active means well fitted curve in the direction sought with a large enough effect in the signal ratio; the % refers to the signal ratio; further: 0% is about no effect); settings: Human cells, HTRF 665/615 ratio; series mostly up to 92.2 µM
Tumor necrosis factor (Homo sapiens), sequence (P01375 whole entry, looked up): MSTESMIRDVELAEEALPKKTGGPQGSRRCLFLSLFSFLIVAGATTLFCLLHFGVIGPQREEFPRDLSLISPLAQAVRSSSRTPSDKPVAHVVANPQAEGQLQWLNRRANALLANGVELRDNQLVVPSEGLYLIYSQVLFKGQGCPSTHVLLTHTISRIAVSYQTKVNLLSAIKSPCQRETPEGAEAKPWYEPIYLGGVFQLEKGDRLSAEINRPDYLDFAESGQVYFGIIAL
Method in brief: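 Secreted TNF-alpha quantified by TR-FRET sandwich of two labeled anti-TNF-alpha antibodies, incubated 3 hr at room temperature. Preceded by 17 hr, 37 C compound treatment of THP-1 cells at 3000 cells/well.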

[20] = qHTS assay to identify small molecules that stimulate interleukin-8 (IL-8) secretion (AID 651758; active means well fitted activation curve with a large enough effect in the signal ratio; the % refers to the signal ratio; further: 0% is about no effect); settings: HTRF ratio (665/615); series mostly up to 92.2 µM
Method in brief: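 Secreted IL-8 measured homogeneously by TR-FRET (two labelled anti-IL-8 antibodies, 1-3 h at room temperature) after a 16 h, 37 C compound treatment of THP-1 cells at 2000 cells/well.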

C=CC(=C)CCC=C(C)C
inactive: activity change, negative = cytotoxicity [1] 5.78% | Potency [2] | outcome [3] | Potency [4] | Potency [5] | activity change, negative = cytotoxicity [6] 6.82% | activity change, negative = cytotoxicity [7] -3.53% | outcome [8] | caspase-3 activation [9] -0.362% | outcome [10] | outcome [11] | outcome [12] | outcome [13] | Potency [14] | Potency [15] | Potency [16] | Potency [17] | Potency [18] | outcome [19] | Potency [20]
